Reference: ChEMBL document CHEMBL3988442, “University of Dundee, Small-Polar-MMV Screening Library” (2021)

These compounds were tested against T1, Aspartate--tRNA(Asp/Asn) ligase (Mycobacterium tuberculosis (strain ATCC 25618 / H37Rv)) (UniProt P9WFW3) (assay: Assay for Asp RNA synthetase-1 from Mycobacterium tuberculosis). Settings: 30 µM.
T1 sequence (whole entry): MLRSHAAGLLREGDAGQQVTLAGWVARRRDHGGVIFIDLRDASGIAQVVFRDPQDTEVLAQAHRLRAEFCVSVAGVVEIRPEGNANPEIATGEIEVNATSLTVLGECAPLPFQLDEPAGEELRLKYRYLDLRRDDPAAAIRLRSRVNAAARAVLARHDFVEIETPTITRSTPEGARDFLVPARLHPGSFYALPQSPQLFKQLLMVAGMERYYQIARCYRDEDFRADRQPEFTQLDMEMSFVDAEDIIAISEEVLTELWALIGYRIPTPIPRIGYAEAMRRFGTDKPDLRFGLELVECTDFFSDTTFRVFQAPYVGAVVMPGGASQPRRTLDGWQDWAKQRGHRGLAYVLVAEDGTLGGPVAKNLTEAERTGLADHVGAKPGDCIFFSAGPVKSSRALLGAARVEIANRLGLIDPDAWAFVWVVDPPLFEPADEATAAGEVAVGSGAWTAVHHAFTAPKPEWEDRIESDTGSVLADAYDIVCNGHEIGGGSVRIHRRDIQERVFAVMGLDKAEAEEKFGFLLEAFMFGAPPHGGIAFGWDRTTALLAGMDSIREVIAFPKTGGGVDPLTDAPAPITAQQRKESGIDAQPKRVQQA
Assay type: functional
Set-up: scale not given: in the data most compounds retested in dose-response had high values
`CCc1nc(CN(C)CC2CCN(CC(C)O)CC2)no1` (stereo not given) was tested, and the Percent Effect was -3.85%.
Compound `CCOC(=O)CN1CCC2(CC1)CC(=O)c1ccc(OC)cc1O2` has a Percent Effect of -2.78%.
`OCCn1cc(CN2CCN(CCOc3ccccc3)CC2)cn1` gave a Percent Effect of 0.728%.
`COCCc1noc(CN2CCOC(Cn3nc(C)cc3C)C2)n1` (stereo not given) gave a Percent Effect of -2.55%.
With `Cc1cn2c(n1)CCC(NC(=O)c1nc(C)ncc1Cl)C2` (stereo not given) the Percent Effect was 1.79%.
With `CN1CCc2cc(C(CNS(=O)(=O)c3cccs3)N3CCCC3)ccc21` (stereo not given) the Percent Effect was -0.102%.
Work on `Cc1cc(OCC(=O)N2CCCC(c3noc(C)n3)C2)no1` (stereo not given) yielded a Percent Effect of -1.75%.
`CN(CCN1CCCCC1)C(=O)c1cc(CN2CCOCC2)on1` gave a Percent Effect of 5.72%.
`CC(COc1ccccc1)NCc1nc(-c2cccnc2)no1` (stereo not given) was tested, and the Percent Effect was -2.31%.
`Cc1cnn(CC2CCCN2C(=O)c2cc3ccccc3[nH]2)c1` (stereo not given) was tested, and the Percent Effect was 1.27%.
With `FC(F)(F)COCCN1CCN(c2ccc3nncn3n2)CC1` the Percent Effect was 0.546%.
`CC(C)c1noc(CN(Cc2ccccc2F)C2CC2)n1` gave a Percent Effect of 12.6%.
For `COc1cccc(C(=O)N2CCc3ncnc(C)c3CC2)c1`, the Percent Effect was -1.32%.
`Cc1cc2c(cc1C)C(NCc1nnc3n1CCCCC3)CCCO2` (stereo not given) gave a Percent Effect of 0.212%.
With `COCc1cccc(CNC(=O)CN2CCCC2c2noc(C)n2)c1` (stereo not given) the Percent Effect was -0.723%.
`CSCc1cccc(C(=O)N2CCN(CC(C)O)CC2)c1` (stereo not given) showed a Percent Effect of -0.819%.
`COc1cccc(CN2CCCCCC2c2cccs2)c1O` (stereo not given) was tested, and the Percent Effect was 0.335%.
In the case of `O=C(NCc1cccc(F)c1)N1CCC2(CC(=O)N(c3ccsc3)C2)C1` (stereo not given), the Percent Effect is reported as -4.15%.
In the case of `COc1ncc(NC(=O)Nc2cc(C)ccc2OC)cn1`, the Percent Effect is reported as 1.65%.
`CCN(CCn1cccn1)Cc1nc(-c2cccs2)oc1C` showed a Percent Effect of -0.251%.
Work on `c1cc(CNCc2ccnc(N3CCOCC3)c2)c2c(c1)OCCO2` yielded a Percent Effect of 1.9%.
`O=C(c1ccc(C2CCCO2)s1)N1Cc2ccccc2C1` (stereo not given) gave a Percent Effect of 0.948%.
In the case of `CC(C)C(=O)N1CCN(C(=O)CCc2nnc(-c3ccccc3)o2)CC1`, the Percent Effect is reported as 1.17%.
Compound `Cc1cccc(C)c1NC(=O)CCNC(=O)c1ccoc1` has a Percent Effect of -1.5%.
`CC(C)c1nccn1-c1cccc(C2CCN(C)CC2)n1` showed a Percent Effect of -1.47%.
With `O=C(c1cnccn1)N1CCc2onc(CN3CCOCC3)c2C1` the Percent Effect was -0.84%.
`COCc1noc(C2(c3ccc(OC)cc3)CCOCC2)n1` was tested, and the Percent Effect was -1.75%.
`Cc1cnn(CC2CCCN2C(=O)c2cccc(CC#N)c2)c1` (stereo not given) showed a Percent Effect of -1.43%.
`CC(C)COC(C)C(=O)NCc1ccc(OC(C)C)nc1` (stereo not given) gave a Percent Effect of 1.79%.
In the case of `CCn1c(Cn2cncn2)nnc1C1CCN(C(=O)CCSC)CC1`, the Percent Effect is reported as 1.37%.
`O=C(c1cccnc1-n1cncn1)N1CCc2ccccc2C1` showed a Percent Effect of -3.76%.
`CN(Cc1ccsc1)C(=O)c1cccc(F)c1` showed a Percent Effect of -5.62%.
Work on `CSCCCN1CCn2nc(CNC(C)=O)cc2C1` yielded a Percent Effect of 3.05%.
With `O=C(c1nn(-c2ccccc2F)cc1O)N1CCCC1` the Percent Effect was 3.09%.
`CC(C)NC(=O)N1CC[C@@H]2CN(Cc3ccccc3)S(=O)(=O)[C@@H]2CC1` gave a Percent Effect of -3.29%.
`CN(Cc1cnccn1)C(=O)c1ccnc(OC2CCC2)c1` gave a Percent Effect of 3.71%.
For `CC(NC(=O)NCc1cccc(N2CCCC2=O)c1)c1ccccc1` (stereo not given), the Percent Effect was -1.99%.
With `CCc1nnc2n1CCN(Cc1ccc3c(c1)OCCO3)C2` the Percent Effect was 4.98%.
`Cn1cc(CN2CC[C@@H]3O[C@H](C(=O)N4CCOCC4)C[C@@H]32)cn1` gave a Percent Effect of 0.521%.
For `O=C(C1CCC1)N1CCC2(COCc3cnc(N4CCOCC4)nc32)C1` (stereo not given), the Percent Effect was 2.45%.
